From PubChem
MazF activator: activators of E. coli MazEF toxin-antitoxin RNase, primary screen, biochemical, fluorescence, uHTS; Endoribonuclease toxin MazF (Escherichia coli (strain K12)), P0AE70; FAM/BHQ RNA-DNA oligo cleavage fluorescence, 5 h; activation, % at 20 µM; 0.32% of 350,000 active; in the data active = activation above about 50%
BoNT-A LC inh2: BoNT/A light chain protease inhibitors, primary screen, biochemical, flow cytometry, MLPCN library | multiplex microsphere protease substrate cleavage | 0.17% of 360,000 active | inhibition, % at 10 µM | AID 588499, 2011; also: plate controls were buffer without enzyme for full effect and enzyme alone for no effect
Bead autofluor: flagged as autofluorescent in microsphere protease counterscreen; compound autofluorescence counterscreen, microsphere flow cytometry; stronger effect = higher value; fluorescence intensity (no concentration beside the values); 3.1% of 360,000 active; in the data active = fluorescence intensity above about 16000; inconclusive = no clear call, values can overlap the other calls
BH1578 lux ind: inducers of Vibrio cholerae quorum light production without autoinducers, primary screen, BH1578 luxS cqsA deficient, single point | activation, % at 18.7 µM | AID 588436, 2011 | 0.16% of 350,000 active | V. cholerae BH1578 lux reporter, luminescence, 6 h; in the data active = activation mostly above about 9.7%, no sharp cut-off; inconclusive = no clear call, values can overlap the other calls; inactive = mostly below about 3.7%
BoNT-F LC inh: BoNT/F light chain protease inhibitors, primary screen, biochemical, flow cytometry, MLPCN library | Botulinum neurotoxin type F light chain protease (Clostridium botulinum) | Multiplex microsphere protease cleavage assay | inhibition, % at 10 µM | 0.22% of 360,000 active; in the data active = inhibition above about 35%, passing the limit was not always enough; inconclusive = no clear call, values can overlap the other calls; also: plate controls were buffer without enzyme for full effect and enzyme alone for no effect
Anthrax LF inh2: Bacillus anthracis LF protease inhibitors, primary screen, biochemical, multiplex microsphere, MLPCN library; multiplex microsphere protease cleavage assay; inhibition, % at 10 µM; 0.12% of 360,000 active; Lethal factor (Bacillus anthracis), P15917; also: plate controls were buffer without enzyme for full effect and enzyme alone for no effect
Target sequence (P15917 whole entry, looked up): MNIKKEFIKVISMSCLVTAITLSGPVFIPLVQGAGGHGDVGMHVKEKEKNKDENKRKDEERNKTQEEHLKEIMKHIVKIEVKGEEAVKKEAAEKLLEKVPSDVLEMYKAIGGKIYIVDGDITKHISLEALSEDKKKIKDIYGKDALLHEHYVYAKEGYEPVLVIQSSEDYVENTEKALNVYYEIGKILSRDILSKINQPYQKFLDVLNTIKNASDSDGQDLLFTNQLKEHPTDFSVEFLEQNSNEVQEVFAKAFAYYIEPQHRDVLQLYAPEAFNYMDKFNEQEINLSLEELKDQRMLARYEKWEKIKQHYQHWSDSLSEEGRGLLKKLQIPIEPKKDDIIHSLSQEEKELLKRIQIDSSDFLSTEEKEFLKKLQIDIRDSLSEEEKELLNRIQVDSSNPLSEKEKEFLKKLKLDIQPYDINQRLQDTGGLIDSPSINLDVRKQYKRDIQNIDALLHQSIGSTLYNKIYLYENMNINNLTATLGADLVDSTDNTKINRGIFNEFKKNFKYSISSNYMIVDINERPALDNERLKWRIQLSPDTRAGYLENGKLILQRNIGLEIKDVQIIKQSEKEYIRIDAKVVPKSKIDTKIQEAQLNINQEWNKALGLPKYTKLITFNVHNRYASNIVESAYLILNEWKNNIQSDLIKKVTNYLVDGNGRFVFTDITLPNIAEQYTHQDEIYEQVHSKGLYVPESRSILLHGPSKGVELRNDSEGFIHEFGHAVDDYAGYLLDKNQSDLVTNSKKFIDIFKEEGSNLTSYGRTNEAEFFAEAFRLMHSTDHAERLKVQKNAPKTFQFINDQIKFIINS
The depositor's hits bear a star; i = inactive; ? = inconclusive; . = no result given. Sampled rows, rich in hits. Any-hit rate of the full collection: about 3.9%. Rule as the data show it, unless noted: active = inhibition above about 30%; inconclusive = no clear call, values can overlap the other calls; inactive = below that.

SMILES	MazF activator	BoNT-A LC inh2	Bead autofluor	BH1578 lux ind	BoNT-F LC inh	Anthrax LF inh2
CN(C)C1=NCCN1CC1CCCCCC1	12	0	4113	1	-8	-7
O=C(NCCN1CCOCC1)c1cc2sccc2n1Cc1ccc(F)cc1	3	4	15116	i	8	-9
O=C(O)CCc1ccc(-c2ccccc2)n1CC(=O)O	-7	-1	10276	0	-5	-6
CC1(C)N=C(c2ccc(Cl)cc2)C(=O)N1	2	0	23886*	-1	-4	-2
CC(Oc1ccc2oc(-c3ccccc3)c(C(=O)O)c2c1)C(=O)O (stereo not given)	-1	0	16623*	i	-1	-4
Cc1ccc(-c2nc(C=Nc3ccc(O)cc3)c(O)o2)cc1	25	-2	3595	0	3	6
Cc1c(NS(C)(=O)=O)c(=O)n(-c2ccccc2)n1C	-7	-1	3673	0	-11	-3
CN(C)c1nc(Oc2ccc(=O)n(-c3ccccc3)n2)nc(N2CCOCC2)n1	-10	?	21946*	i	0	0
COc1ccc2cc(C(c3nnnn3Cc3ccccc3)N3CCCCCC3)c(=O)[nH]c2c1 (stereo not given)	-5	0	18165*	-5	0	1
CC1(C(=O)NC2CCCC2)CCC(=O)N1Cc1ccc2c(c1)OCO2 (stereo not given)	4	-4	25159*	0	-7	-3
COCC(=O)Nc1ccccc1C(=O)Nc1ccc(OC)cc1	2	1	22328*	i	2	-2
CC(NC(=O)/C=C/c1ccccc1)c1ccccc1 (stereo not given)	5	0	3171	-2	-1	-4
O=C1CCCC(O)=C1C1C2=C(CCCC2=O)Oc2ccccc21 (stereo not given)	-2	?	21293*	i	5	-1
CCn1cnnc1SCC(=O)NCC1COc2ccccc2O1 (stereo not given)	7	0	3688	i	1	0
COCCCNC(=O)C(=O)C1C(=O)Nc2ccccc21 (stereo not given)	8	0	1922	0	-4	-2
O=C(CCN1C(=O)S/C(=C\c2ccc(F)cc2)C1=O)Nc1ccc(O)cc1C(=O)O	-18	-2	5729	i	-9	-4
O=C(Cn1[nH]c(=O)c2ccccc2c1=O)NC1CCN(Cc2ccccc2)CC1	5	-2	23670*	i	0	-1
CC1CCCCN1S(=O)(=O)c1ccc(NC(=O)c2ccco2)cc1 (stereo not given)	-8	?	20490*	i	-3	-1
Cc1ccc(C)c(N2CCN(C(=O)c3csc4ccccc34)CC2)c1	-5	-1	2570	-4	0	0
CCCNS(=O)(=O)c1ccc(OCC(=O)OC)cc1	7	-1	24397*	0	-3	1
O=C(N/N=C/c1cccc(O)c1)c1ccc(-n2cnnn2)cc1	-3	2	5728	i	2	8
O=C(CN1C(=O)C2C3C=CC(C4CC34)C2C1=O)Nc1cnc2ccccc2c1 (stereo not given)	6	0	2589	i	3	-1
COc1cccc(CN2CCN(Cc3cc(OC)c(OC)cc3[N+](=O)[O-])CC2)c1	-2	?	16274*	1	14	-13
O=C(CC1C(=O)NCCN1C(=S)Nc1ccccc1)Nc1ccc2c(c1)OCCO2 (stereo not given)	5	-3	24623*	i	-5	-2
C=CCC(C(=O)OC)(C(=O)OC)c1ccc([N+](=O)[O-])cn1	0	?	22956*	-1	-2	2
SMILES	MazF activator	BoNT-A LC inh2	Bead autofluor	BH1578 lux ind	BoNT-F LC inh	Anthrax LF inh2
CCOc1ccc(-c2nnn(CC(=O)NCc3ccco3)n2)cc1	-9	?	19976*	-2	-2	-2
COc1ccccc1NC(=O)C1CCN(c2ncnc3c2nc2n3CCCCC2)CC1	1	0	4447	0	3	3
C=CCNC(=S)Nc1ccc(N(C)C)cc1	11	-1	5863	i	-20	-7
CCn1c(SCC(=O)N2CCCC(C)C2)nnc1-c1ccc(S(=O)(=O)N2CCN(C)CC2)cc1 (stereo not given)	6	0	5786	0	-2	-6
O=C(NNS(=O)(=O)c1ccccc1[N+](=O)[O-])c1ccc(F)cc1	4	0	4350	0	-1	-6
N#CCSc1nc2cc(C(=O)N3CCC(C(N)=O)CC3)ccc2c2nc3ccccc3n12	-13	2	20618*	i	1	0
CCOc1ccc(C2=Nn3c(nnc3-c3ccccc3OC)SC2)cc1	7	1	22729*	-2	1	0
C[C@H](NC(=O)[C@@H]1CCCN1C(=O)[C@@H]1CCCN1)c1ccccc1	.	-1	4586	.	6	-6
Cc1nc2nc(C)c(CCC(=O)N3CCN(c4ccccn4)CC3)c(C)n2n1	-3	-1	23157*	0	-3	-5
O=C(NCc1ccco1)c1cc(C(=O)C2CC2)c[nH]1	2	?	21145*	i	-3	1
CCN(c1ccccc1)S(=O)(=O)c1cccc(C(=O)NCCOc2ccccc2OC)c1	-3	-1	6771	0	8	0
CCOC(=O)C1(CC2CC2)CCN(Cc2ccc3cccc(F)c3n2)CC1	-2	-1	5235	0	-8	-4
CCN1C(=O)c2cccc3c(NC(=O)c4ccc5c(c4)OCCO5)ccc1c23	95*	0	4221	i	-3	-1
CCN1C(=O)C(O)(CC(=O)c2ccc3c(c2)OCCO3)c2ccccc21 (stereo not given)	-1	0	5525	0	-4	0
CCc1cc(C(=O)NNC(=S)Nc2cc(C)ccc2C)cs1	1	-1	23483*	2	1	1
CCc1nc2oc3cc(OC)ccc3c(=O)c2c(=O)n1Cc1ccccc1	8	?	24709*	-1	-4	-1
Cc1nc(NC(=O)c2ccc(Br)s2)sc1C(=O)N(C)C	0	?	16535*	1	-2	1
CCN1CCN(C(=O)C(=O)c2cn(CC(=O)N3CCCCCC3)c3ccccc23)CC1	-8	4	7481	1	5	10
CSc1ccc(/C=N/n2c(C)cc(C)cc2=O)cc1	4	?	23602*	-1	-5	0
CCCCOc1ncnc2c1[nH]c1ccc(OCC)cc12	-4	2	18958*	2	1	0
O=c1c2c([nH]c3ccccc13)CCCCCC2	3	?	22192*	-6	-3	-6
Cc1c(CN2CCCCC2C)c(=O)n(-c2ccccc2)n1C (stereo not given)	4	?	22027*	-2	1	4
